Gal4-VP16 FLuc = VP16 counterscreen qHTS for inhibitors of ROR gamma transcriptional activity | 310,000 compounds, 3.5% hits | Drosophila S2 Gal4-VP16 UAS-luciferase, luminescence, 20 h | Potency, µM (highest dose often 53.6 µM), for inactives: at the top dose activity, negative = inhibition, most hits filed as inhibitors;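 note: Gal4-VP16 expression switched on by copper sulfate through the metallothionein promoter; potency is the fitted concentration of half-maximal effect; % is set by controls: 0 for no effect and ±100 for the full control effect; nearly all actives have a fitted effect of over 50% in size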
IL1B secr inh = qHTS for Inhibitors of Inflammasome Signaling: IL-1-beta AlphaLISA Primary Screen | THP-1 LPS/ATP IL-1B secretion, AlphaLISA, 16 h; active compounds read low | activity change, % at 57.5 µM | 360,000 compounds, 4.7% hits | AID 743279, 2014; in the data active = activity change below about -50%; inconclusive = mostly about -30% to -49%; note: % is set by controls: 0 for no effect and ±100 for the full control effect
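Secreted IL-1B measured by AlphaLISA bead assay after 16 h compound exposure of THP-1 cells; compounds (final up to 57.5 uM) added 1 h before LPS (250 ng/mL) and ATP (1.25 mM) stimulation; lower signal means less secretion.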
SW480 rerep = A quantitative high throughput screen for small molecules that induce DNA re-replication in SW480 colon adenocarcinoma cells. SW480 DNA re-replication, Hoechst DNA content imaging, 48 h. Potency, µM (titrated, usually from 46.1 µM), for the others: at the highest dose re-replication activation, usual class: activators. 340,000 compounds, 1.8% hits. AID 624297, 2012; note: potency is the fitted concentration of half-maximal effect; % of control where 0% means no effect; nearly all actives have a fitted effect of over 55% in size
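Treated cells incubate 48 hr (37 C, 5% CO2), are stained 40 min with Hoechst, and nuclear fluorescence is enumerated; a rise in nuclei with high DNA signal marks re-replication.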
RORgamma inh = qHTS for inhibitors of ROR gamma transcriptional activity. Nuclear receptor ROR-gamma (Mus musculus), P51450. Drosophila S2 Gal4-RORgamma UAS-luciferase reporter, 20 h. Potency, µM (titrated, usually from 53.6 µM), for inactives: at the highest dose activity change, negative = inhibition, hits mostly inhibitors. 310,000 compounds, 5.4% hits. AID 2551, 2010; note: potency is the fitted concentration of half-maximal effect; % is set by controls: 0 for no effect and ±100 for the full control effect; nearly all actives have a fitted effect of over 60% in size
Target sequence (P51450 whole entry, looked up, the tested form may be a part): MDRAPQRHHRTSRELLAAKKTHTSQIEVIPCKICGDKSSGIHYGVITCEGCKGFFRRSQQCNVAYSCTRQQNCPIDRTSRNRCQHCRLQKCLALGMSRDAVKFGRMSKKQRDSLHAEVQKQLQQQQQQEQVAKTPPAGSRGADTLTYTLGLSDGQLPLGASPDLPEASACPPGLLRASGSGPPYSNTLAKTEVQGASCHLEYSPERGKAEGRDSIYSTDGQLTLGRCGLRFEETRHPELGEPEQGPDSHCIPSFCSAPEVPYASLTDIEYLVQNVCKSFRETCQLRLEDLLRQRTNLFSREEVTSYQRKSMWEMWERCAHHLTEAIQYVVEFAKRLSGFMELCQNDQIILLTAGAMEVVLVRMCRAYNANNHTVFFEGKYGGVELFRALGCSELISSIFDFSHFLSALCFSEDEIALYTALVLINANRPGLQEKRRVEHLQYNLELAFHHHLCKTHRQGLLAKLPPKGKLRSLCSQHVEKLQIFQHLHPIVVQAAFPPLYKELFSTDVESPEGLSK
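Using a luciferase readout, inhibitors were identified by reduced reporter activity in Drosophila cells coexpressing a copper-inducible Gal4–ROR gamma fusion and UAS-driven Photinus luciferase, incubated 20 hr after 700 uM copper sulfate.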
MCF10A rereplic = A quantitative high throughput screen for small molecules that induce DNA re-replication in MCF 10a normal breast cells | MCF 10A DNA re-replication, Hoechst nuclear intensity, 48 h | 350,000 compounds, 2.9% hits | Potency, µM (highest dose often 46.1 µM), for inactives: at the highest dose activity, positive = re-replication, hits mostly activators; note: potency is the fitted concentration of half-maximal effect; % of control where 0% means no effect; nearly all actives have a fitted effect of over 50% in size
Numbers without * were called inactive; i = inactive; ? = inconclusive; / = not tested or not shown; [ ] = dose if it differs, or a comment. Only some compounds are listed: those with a hit (about 11% of all), similar ones and a draw of the others. Unless noted, calls come from the whole dose curve; as a rule, active = well fitted curve in the direction sought with a large enough effect; inconclusive = small, poorly fitted or top-dose-only effect, or another doubt; inactive = no such curve, though single readings can be large; an effect the other way counts as inactive or inconclusive.

SMILES | Gal4-VP16 FLuc | IL1B secr inh | SW480 rerep | RORgamma inh | MCF10A rereplic
CCOC(=O)c1ccccc1Nc1cn(C(C)=O)c2ccccc12 | 2% | 25 | ? | 9% | ?
CC(C)(C)c1cccc(/C=N/O)c1O | ? | 0 | -3% | ? | 1%
CN(Cc1ccccc1)C(=O)Cn1nnc(-c2ccccc2)c1COc1ccccc1 | / | -26 | / | / | /
CCOC(=O)c1sc2ccc(S(=O)(=O)N3CCCCC3)cc2c1N | -7% | -29 | 26µM* | ? | ?
CCOc1ccc(S(=O)(=O)NCc2cccnc2)cc1NC(=O)c1ccccc1F | -1% | 22 | 9.2µM* | 4% | 13µM*
CC(C)(C)Cc1nnc(NS(=O)(=O)c2ccc([N+](=O)[O-])cc2)s1 | -10% | 18 | -4% | 19% | ?
S=C(NCCCN1CCOCC1)N1CCN(c2nc(-c3ccc(Cl)cc3)cs2)CC1 | 5% | -70* | ? | -16% | ?
O=C(Nc1nnc(-c2ccco2)o1)c1ccc([N+](=O)[O-])s1 | 2.8µM* | 1 | ? | 0.89µM* | 21µM*
COCCn1c(C)cc(C2=NNC(=NC3CC3)SC2)c1C | 1.1µM* | -3 | -6% | 1.1µM* | ?
C=C(C)C(=O)OC | -7% | / | / | -8% | /
COc1ccccc1C(=O)NNC(=O)C(=O)Nc1ccc(C)cc1 | 3% | 40 | ? | 11µM* | 16%
Cc1nc(NCC2CCCO2)c2nnn(Cc3ccccc3Cl)c2n1 (stereo unspecified) | 14% | ? | -3% | 16% | -4%
COc1ccc(NS(=O)(=O)c2cc(NC(=O)c3ccccn3)ccc2OC)cc1Br | / | -56* | 1% | / | 21%
CC1(C)Cc2nc3sc4c(SCC(=O)O)ncnc4c3cc2CO1 | 14µM* | -8 | -10% | 8.9µM* | -3%
CCc1nnc(NC(=O)CSc2nnc3c(C)cc4c(C)ccc(C)c4n23)s1 | -2% | 30 | ? | 35% | 9.2µM*
S=C(NCc1ccccc1)Nc1ccc2cn[nH]c2c1 | -1% | 12 | -9% | -15% | 0%
Cc1cc(C)nc(/N=C2\NC(=O)CC(C(=O)O)N2c2ccc(Cl)cc2)n1 (stereo unspecified) | 0% | 14 | 3% | -23% | 0%
OCCN1CCN(C(c2cccs2)c2ccc3cccnc3c2O)CC1 (stereo unspecified) | 11µM* | / | / | 11µM* | /
CCC(Cc1ccccc1)n1c(=S)[nH]c2ccccc2c1=O (stereo unspecified) | ? | 6 | 2% | 3.5µM* | ?
COC(=O)C1=C[C@@H](C(=O)OC)[C@@H]2C3=C(C(=O)C2(C)C)[C@H](C)n2c(=O)n(-c4ccccc4)c(=O)n2[C@@H]3C1 | 1% | -6 | 5.2µM* | -33% | ?
CCNC(=O)C1(C)CCN(Cc2noc(-c3c(C)noc3C)n2)C1 (stereo unspecified) | / | 19 | / | / | /
CCOC(=O)Nc1ccc2c(c1)N(C(=O)CCN(CC)CC)c1ccccc1CC2 | -16% | ? | 0% | -2% | 9%
COC(=O)c1ccccc1NC(=O)N1CCc2ccc(NC(=O)c3ccccn3)cc2C1 | 3% | i | 18µM* | -7% | -14%
COc1ccc(NC(=O)c2cc(-c3cc(F)ccc3OC(C)C)n[nH]2)c(C)c1 | / | -26 | / | / | /
CCN1CCC(O)(/C=C/c2ccc(C(C)C)cc2)C(C(=O)/C=C/c2ccc(C(C)C)cc2)C1 (stereo unspecified) | / | -117* | ? | / | 12µM*
SMILES | Gal4-VP16 FLuc | IL1B secr inh | SW480 rerep | RORgamma inh | MCF10A rereplic
CCC(=O)N1CCN(c2cc(N3CCCC3)c(F)cc2[N+](=O)[O-])CC1 | / | ? | ? | / | 12%
Cc1csc(=N)n1-c1ccc(Cl)cc1 | 11µM* | ? | 1% | ? | 3%
N#Cc1cc2sc3nc4ccccc4n3c2cc1C#N | -17% | / | / | 20% | /
Cc1cc(/C=N/NC(=O)c2ccccc2F)c(C)n1-c1ccccc1 | ? | -25 | -6% | 13µM* | 2%
CC(C)CCC(CCNCc1ccccn1)c1ccc(Cl)cc1 (stereo unspecified) | -13% | -98* | ? | 11µM* | ?
CCOc1ccccc1NC(=S)N1CCN(c2nc(-c3ccc(F)cc3)cs2)CC1 | ? | 20 | 12% | 11µM* | 2%
C=CC[C@@H](CC(=O)N(CCO)Cc1ccccc1)C(=O)NC[C@H](OC(=O)[C@@H](CC=C)Cc1ccc(F)cc1)c1ccccc1 | / | -71* | 7% | / | ?
CCCCc1ccc(NC(=O)CSCc2cc(=O)[nH][nH]2)cc1 | -1% | -5 | -3% | 4% | 13µM*
Cc1cccc(-c2cc3nc(-c4ccccc4)cc(=O)n3[nH]2)c1 | ? | 1 | ? | ? | ?
COc1cc(/C=C/C(C)=NNc2ccccc2)ccc1O | / | -94* | ? | / | 16µM*
CCN(CC)C(=O)[C@H]1C[C@H](CC(=O)NC/C=C(\C)CCC=C(C)C)C(=O)N2CCc3c([nH]c4cc(-c5ccco5)ccc34)[C@]12C | / | -65* | 17%[9.22 µM] | / | 21µM*
O=C1CNC(=S)N1c1nc(-c2ccccc2)cs1 | ? | -9 | -3% | 3.2µM* | -4%
COc1ccccc1NC(=S)N(Cc1ccco1)Cc1cc2cccc(C)c2[nH]c1=O | -8% | -19 | -2% | 18% | 13%
CC(C)(C)NCC(O)COc1ccccc1C(C)(C)C (stereo unspecified) | 2% | ? | ? | -4% | 3%
COc1ccc(C(=O)Cc2ccccc2)cc1OC | 5% | 22 | -699% | -2% | -5%
CC(=O)Nc1cc(-c2ccc(N3CCN(C)CC3)cc2)cn2c(-c3ccc(S(C)(=O)=O)cc3)cnc12 | / | -24 | / | / | /
O=C(/C=C/c1ccc2c(c1)S(=O)(=O)N(Cc1ccccc1)[C@H]2CC(=O)N1CCOCC1)N1CCOCC1 | / | 1 | 1% | / | -11%
COc1ccc(Nc2nc(C)nc3c2oc2ccccc23)c(OC)c1 | ? | 51 | ? | -44% | 15µM*
COc1cccc(CNc2nc3cc(-c4cccc(C(=O)NCCO)c4)sc3c(=O)n2C)c1 | / | -2 | / | / | /
Cc1cccc(C(=O)N[C@H](C(=O)Nc2nc3ccccc3[nH]2)C(C)C)c1 | ? | 91 | 5.8µM* | ? | 5.8µM*
O=C(c1sc2cc(F)ccc2c1Cl)N1CCN(c2ccccc2)CC1 | ? | -60* | -4% | 27% | 5%
COc1ccc(CNc2cc(NCCCO)c([N+](=O)[O-])c3nonc23)cc1 | ? | 35 | -6% | -13% | 3%
Cc1cc2nc(N3C(=O)CNC3=S)sc2cc1C | 3.2µM* | -97* | ? | 1µM* | 15µM*
Cc1ccc(C(=O)c2ccccc2C(=O)OCC(=O)NCCc2ccccc2)cc1 | -13% | -75* | -2% | ? | -4%
CCOc1cc(CN2CCC(CO)(Cc3cccc(C(F)(F)F)c3)CC2)ccc1OC | 15% | -74* | -14%[1.84 µM] | -3% | 3%

Assay outcomes deposited in PubChem by National Center for Advancing Translational Sciences (NCATS).
